Values joined by “and” are separate entries in the source; they are usually repeats but may differ in a detail not shown here. Identical values can stand only once. Records with an inconclusive call do not appear. Some structures have more than one record in an assay (separate samples or runs), and their calls can disagree. Active and inactive are the calls of the source. Calls come from the whole dose curve; as a rule, active = well fitted curve in the direction sought with a large enough effect in the repeat runs; inconclusive = weak or mixed curves; inactive = no such curve, though single readings can be large; an effect the other way counts as inactive or inconclusive.
Assays:
[1] = qHTS RealTime-Glo MT Cell Viability Assay in HepG2 cells - 40 hour (AID 1224870); note: nearly all actives have a fitted effect of over 50% in size
Procedure, shortened: (§1)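 HepG2 cells mixed with RealTime-Glo MT reagents (NanoLuc plus cell-permeant prosubstrate) were seeded at 600 cells/well, incubated 5 h at 37 C/5% CO2, then pinned with compounds in DMSO; nonlytic luminescence tracked viability during 40 h treatment.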

[2] = A CellTox Green Cytotoxicity Assay to monitor cytotoxicity in HEK293 cells - 40 hour (AID 1224871); note: nearly all actives have a fitted effect of over 45% in size
Procedure, shortened: (§2)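 Homogeneous no-lysis format: HEK293 cell suspension mixed with CellTox Green reagent, seeded, incubated 5 h at 37 C/5% CO2, then dosed by pintool with compound in DMSO.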

[3] = qHTS RealTime-Glo MT Cell Viability Assay in HEK293 cells - 16 hour (AID 1224872); note: nearly all actives have a fitted effect of over 50% in size; note: potency is the fitted concentration of half-maximal effect
Procedure, shortened: (§3)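 Viability tracked continuously by luminescence as live cells reduce a prosubstrate for NanoLuc; HEK293 cells preincubated 5 h, compound-treated at 37 C, and read at 0, 8, 16, 24, 32 and 40 h.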

[4] = qHTS RealTime-Glo MT Cell Viability Assay in HepG2 cells - 8 hour (AID 1224873); note: nearly all actives have a fitted effect of over 55% in size
Procedure, shortened: as §1

[5] = A CellTox Green Cytotoxicity Assay to monitor cytotoxicity in HEK293 cells - 24 hour (AID 1224875); note: series mostly up to about 77 µM; nearly all actives have a fitted effect of over 45% in size
Procedure, shortened: as §2

[6] = A CellTox Green Cytotoxicity Assay to monitor cytotoxicity in HepG2 cells - 16 hour (AID 1224876); note: nearly all actives have a fitted effect of over 45% in size
Procedure, shortened: (§4)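 Fluorescent DNA-binding dye, 600 HepG2 cells/well, 5 h preincubation then compound in DMSO; same plates read at 0–40 h, 37 C.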

[7] = qHTS RealTime-Glo MT Cell Viability Assay in HepG2 cells - 32 hour (AID 1224877); note: nearly all actives have a fitted effect of over 55% in size
Procedure, shortened: (§5)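 Viability was tracked continuously by NanoLuc luminescence from prosubstrate reduced by living HepG2 cells, at successive time points over 40 h of compound exposure. Cells with reagent were preincubated 5 h at 37 °C before compound addition.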

[8] = A CellTox Green Cytotoxicity Assay to monitor cytotoxicity in HepG2 cells - 24 hour (AID 1224878); note: nearly all actives have a fitted effect of over 45% in size; note: potency is the fitted concentration of half-maximal effect
Procedure, shortened: as §4

[9] = A CellTox Green Cytotoxicity Assay to monitor cytotoxicity in HepG2 cells - 40 hour (AID 1224879); note: nearly all actives have a fitted effect of over 40% in size; note: potency is the fitted concentration of half-maximal effect
Procedure, shortened: as §4

[10] = qHTS RealTime-Glo MT Cell Viability Assay in HEK293 cells - 0 hour (AID 1224880)
Procedure, shortened: (§6)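 Measured as luminescence from the same continuously cultured HEK293 wells at successive time points (0, 8, 16, 24, 32, 40 h) after compound addition. Reagent present from seeding; dosing at 5 h; incubation 37 C.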

[11] = A CellTox Green Cytotoxicity Assay to monitor cytotoxicity in HEK293 cells - 32 hour (AID 1224881); note: nearly all actives have a fitted effect of over 40% in size
Procedure, shortened: as §2

[12] = A CellTox Green Cytotoxicity Assay to monitor cytotoxicity in HepG2 cells - 0 hour (AID 1224882); note: nearly all actives have a fitted effect of over 35% in size
Procedure, shortened: as §4

[13] = A CellTox Green Cytotoxicity Assay to monitor cytotoxicity in HepG2 cells - 32 hour (AID 1224883); note: nearly all actives have a fitted effect of over 50% in size; note: potency is the fitted concentration of half-maximal effect
Procedure, shortened: as §4

[14] = A CellTox Green Cytotoxicity Assay to monitor cytotoxicity in HEK293 cells - 8 hour (AID 1224884); note: nearly all actives have a fitted effect of over 35% in size
Procedure, shortened: as §2

[15] = qHTS RealTime-Glo MT Cell Viability Assay in HepG2 cells - 16 hour (AID 1224885); note: nearly all actives have a fitted effect of over 50% in size
Procedure, shortened: as §5

[16] = qHTS RealTime-Glo MT Cell Viability Assay in HEK293 cells - 24 hour (AID 1224886); note: nearly all actives have a fitted effect of over 50% in size; note: potency is the fitted concentration of half-maximal effect
Procedure, shortened: as §3

[17] = qHTS RealTime-Glo MT Cell Viability Assay in HEK293 cells - 8 hour (AID 1224887); note: nearly all actives have a fitted effect of over 50% in size; note: potency is the fitted concentration of half-maximal effect
Procedure, shortened: as §6

[18] = A CellTox Green Cytotoxicity Assay to monitor cytotoxicity in HEK293 cells - 16 hour (AID 1224888); note: nearly all actives have a fitted effect of over 35% in size
Procedure, shortened: as §2

[19] = qHTS RealTime-Glo MT Cell Viability Assay in HepG2 cells - 0 hour (AID 1224889); note: nearly all actives have a fitted effect of over 50% in size
Procedure, shortened: as §5

[20] = qHTS RealTime-Glo MT Cell Viability Assay in HEK293 cells - 40 hour (AID 1224874); settings: RealTime-Glo luminescence; max response: stronger effect = lower value; note: nearly all actives have a fitted effect of over 50% in size; note: potency is the fitted concentration of half-maximal effect
Procedure, shortened: as §6
% is set by controls: 0 for no effect and ±100 for the full control effect.

COC(=O)Nc1nc2ccc(S(=O)c3ccccc3)cc2[nH]1 (stereo not given)
inactive and 952 nM (active): Potency [13]
active: Potency [3] 1.34 µM | Potency [9] 848 nM | Potency [16] 952 nM
inactive and 10.7 µM (active): Potency [8]
inactive and 1.69 µM (active): Potency [17]
inactive: Potency [1] | Potency [2] | Potency [4] | Potency [5] | Potency [6] | Potency [7] | Potency [10] | Potency [11] | Potency [12] | Potency [14] | Potency [15] | Potency [18] | Potency [19]

Nc1ccc(Cl)cc1Cl
inactive: Potency [1] | Potency [2] | Potency [3] | Potency [4] | max response [20] 8.67% and 2.84% | Potency [5] | Potency [7] | Potency [8] | Potency [9] | Potency [10] | Potency [11] | Potency [12] | Potency [13] | Potency [14] | Potency [15] | Potency [16] | Potency [17] | Potency [18] | Potency [19]

CCCCC(CC)COC(=O)c1ccc(N(C)C)cc1 (stereo not given)
inactive: Potency [1] | Potency [2] | Potency [3] | Potency [4] | max response [20] -14.3% and -13.1% and -14.9% | Potency [5] | Potency [7] | Potency [9] | Potency [10] | Potency [11] | Potency [12] | Potency [13] | Potency [14] | Potency [15] | Potency [16] | Potency [17] | Potency [18] | Potency [19]

O=c1oc(=O)c2cc3c(=O)oc(=O)c3cc12
inactive: Potency [1] | Potency [2] | Potency [3] | Potency [4] | Potency [5] | Potency [7] | Potency [8] | Potency [9] | Potency [10] | Potency [11] | Potency [12] | Potency [13] | Potency [14] | Potency [15] | Potency [16] | Potency [17] | Potency [18] | Potency [19]

NC=O
inactive: Potency [1] | Potency [2] | Potency [3] | Potency [4] | max response [20] -1.02% and -20.4% | Potency [5] | Potency [6] | Potency [7] | Potency [9] | Potency [10] | Potency [11] | Potency [12] | Potency [13] | Potency [14] | Potency [15] | Potency [16] | Potency [17] | Potency [18] | Potency [19]

Nc1ccc(S(=O)(=O)Nc2cnc3ccccc3n2)cc1
inactive: Potency [1] | Potency [2] | Potency [3] | Potency [4] | max response [20] -2.7% and 1.7% | Potency [5] | Potency [7] | Potency [8] | Potency [9] | Potency [10] | Potency [11] | Potency [12] | Potency [13] | Potency [14] | Potency [15] | Potency [16] | Potency [17] | Potency [18] | Potency [19]

CC(C)(C)NC(=O)[C@H]1CC[C@H]2[C@@H]3CC[C@H]4NC(=O)C=C[C@]4(C)[C@H]3CC[C@]12C
inactive: Potency [1] | Potency [2] | Potency [3] | Potency [4] | max response [20] -25.2% and -19.5% | Potency [5] | Potency [6] | Potency [7] | Potency [9] | Potency [10] | Potency [11] | Potency [12] | Potency [13] | Potency [14] | Potency [15] | Potency [16] | Potency [18] | Potency [19]

O=C(COc1ccc(Cl)cc1)N1CCN(Cc2ccc3c(c2)OCO3)CC1
active: Potency [20] 38900 nM | Potency [16] 38900 nM
38.9 µM (active) and inactive: Potency [3]
inactive: Potency [1] | Potency [2] | Potency [4] | Potency [5] | Potency [6] | Potency [7] | Potency [8] | Potency [9] | Potency [10] | Potency [11] | Potency [12] | Potency [13] | Potency [14] | Potency [15] | Potency [18] | Potency [19]

CC(=O)CC/C=C(\C)CCC=C(C)C
inactive: Potency [1] | Potency [2] | Potency [3] | Potency [4] | max response [20] 1.02% and 0.97% | Potency [5] | Potency [6] | Potency [7] | Potency [8] | Potency [9] | Potency [10] | Potency [11] | Potency [12] | Potency [13] | Potency [14] | Potency [15] | Potency [16] | Potency [18] | Potency [19]

CC(C)OB(OC(C)C)OC(C)C
inactive: Potency [1] | Potency [2] | Potency [3] | Potency [4] | max response [20] -5.59% and -12.5% | Potency [5] | Potency [6] | Potency [7] | Potency [8] | Potency [9] | Potency [10] | Potency [11] | Potency [12] | Potency [13] | Potency [14] | Potency [15] | Potency [16] | Potency [17] | Potency [18] | Potency [19]

c1ccncc1
inactive: Potency [1] | Potency [2] | Potency [3] | Potency [4] | Potency [5] | Potency [6] | Potency [7] | Potency [8] | Potency [9] | Potency [11] | Potency [12] | Potency [13] | Potency [14] | Potency [15] | Potency [16] | Potency [18] | Potency [19]
